Reference: ChEMBL document CHEMBL4513216, “Probing the Open Global Health Chemical Diversity Library for Multistage-Active Starting Points for Next-Generation Antimalarials” (ACS Infect Dis, 2020)
In all, about 69,000 compounds went through this assay and about 8,600 (12%) showed an effect of 50% or more. The list comes from a sample in which strong results are over-represented; it also holds similar structures and randomly drawn compounds.

tested on: Plasmodium berghei; test: Screen against P. berghei liver stage (PbLuc), transformed with Luciferase, at 10uM; assay type: functional, HepG2; details: tested at 10 uM

SMILES | INHIBITION
CCN(C(=O)c1nc2c(s1)CCCN2C)C(C)C | 23.6%
COC(=O)c1ccccc1C(=O)N(CCN(C)C)Cc1sccc1C | 8.03%
C=c1ncsc1=C1NN=C(C2CCCN2C(=O)c2ccn(CC)n2)O1 (stereo not drawn) | 9.535%
CC[C@H]1CN(C(=O)CCn2c(C)cccc2=O)CC[C@@]1(C)O | -22.7%
CCC(C)C(=O)NCc1cccc(N2CCCCC2=O)c1 (stereo not drawn) | 11.6%
CCC(=O)Nc1ccc(C(C)NC(=O)COC)cc1 (stereo not drawn) | -68%
CCc1ccc(CN2CC[C@H]3[C@H]2CC(=O)N3Cc2cccc(C)n2)o1 | 30.9%
CC(=O)Nc1ncc(S(=O)(=O)Nc2ccccc2)s1 | 40.8%
COc1ccc(OCC(=O)NS(=O)(=O)c2ccc(Br)s2)cc1 | 60.9%
Cc1nccn1-c1cccc(C2CCCN(C3CCCCC3)C2)n1 (stereo not drawn) | 11.4%
Cc1ccc(OCC(O)CN(C)CC(=O)NC(C)C)c(C)c1 (stereo not drawn) | 33%
CN1C(=O)[C@@H]2CC[C@H]1CN(S(=O)(=O)c1ccc(Cl)cc1Cl)C2 | 24.3%
CC(=O)Nc1ncc(S(=O)(=O)Nc2ccc(F)cc2)s1 | -6.32%
COCCN1C(=O)[C@@H]2CC[C@H]1CN(C(=O)COc1ccc(F)c(Cl)c1)C2 | -102%
Cc1ccccc1N1CCN(C(=O)c2cnc(N(C)C)nc2C)C(C)C1 (stereo not drawn) | 25.8%
CCc1ccc(C(=O)N2CCCCC2CNS(C)(=O)=O)o1 (stereo not drawn) | -23.5%
Cc1nccn1-c1cccc(C2CCCN(C(=O)c3cc[nH]n3)C2)n1 (stereo not drawn) | 53.8%
NC(=O)CSc1nnc2n1N=CN(c1ccccc1F)C2 | -14.9%
CCOc1cc(C(=O)N(C)C)ccc1NC(=O)c1ccsc1 | -23%
CCCNc1ccc(C(=O)NCCc2cccc(Cl)c2)cn1 | 68.8%
COc1cccc(C2c3c(n[nH]c3C)N=C3COC(=O)C32)c1OC (stereo not drawn) | -7.77%
CC(C)NC(=O)N1CCC2(CC(=O)N(c3ccccc3)C2)C1 (stereo not drawn) | 28.4%

SMILES | INHIBITION
Cc1ncsc1C(=O)N(Cc1ccccc1)C1CC1 | 33.45%
CCNC(=O)CN1CCN(Cc2nc3c(F)cccc3n2CC)CC1 | 30.85%
CCC(O)Cn1nc(-c2ccc(C(=O)O)cc2)cc1-c1ccc(F)cc1 (stereo not drawn) | 38.05%
COc1ccnc(N2CCN(Cc3nc(-c4ccoc4)no3)CC2)c1 | 9.52%
CC(C)OCc1ccccc1CNC(=O)C(C)(C)C | 68.6%
Cc1ccc(N2C[C@H](C)[C@]3(CCN(c4cccnc4)C3=O)C2)nn1 | 38.5%
CCc1nc(N2CCC3(CC2)[C@H](O)C[C@@H]3O)ncc1C | -50.8%
Cc1nnc(NC(=O)NCc2ccc(F)cc2)s1 | -162%
CSc1nccn1-c1cccc(C(=O)NCCC(=O)NC(C)C)c1 | 15.5%
O=C(N1CCOCC1)N1CCC2(CC1)CN(c1ccccn1)CCO2 | 67.2%
Cc1n[nH]c(SCCNC2CCN(c3nc4ccccc4s3)CC2)n1 | 50.2%
Fc1ccccc1CN(CCCn1ccnc1)CC1CCOC1 (stereo not drawn) | 1.62%
CN1CCN(C)C(c2nnc3ccc(C(=O)N4CCOCC4)cn23)C1 (stereo not drawn) | 8.03%
CCOC(=O)CNC(=O)NCc1cccn1Cc1cccc(C)c1 | 45.8%
CN(C)C[C@H]1OC[C@@H]2CCN(C(=O)c3ccc[nH]3)C[C@@H]21 | 29.8%
CN(C)Cc1cc(=O)n2c(n1)CN(C(=O)c1ccc[nH]1)CCC2 | 32.1%
O=C(O)Cc1cccc(-n2ccnc2-c2ccc(Cl)s2)c1 | 53.3%
CNC(=O)CC1c2cccnc2C(=O)N1Cc1ccccc1 (stereo not drawn) | 19.2%
O=C(O)c1ccccc1-n1cc(CN2CCOC(c3cc[nH]n3)C2)cn1 (stereo not drawn) | 20.7%
CC(=O)NS(=O)(=O)c1ccc(F)c(C(F)(F)F)c1 | 54.7%
Cc1noc(C)c1CN1CCn2cc(CNC(=O)C3CCC3)nc2C1 | 45.2%
Fc1cccc(-n2ccc(CN3CCCC3Cn3cccn3)n2)c1 (stereo not drawn) | -31.8%

SMILES | INHIBITION
CC(C(=O)N1CCC(Cc2ccc(F)cc2)CC1)n1ccnc1 (stereo not drawn) | 32.8%
Cc1cc(NC(=O)CCn2nc(C)c3ccccc32)n(C)n1 | 26.7%
Cc1ccc2nc(CN3CCN(C4CCCC4)C(=O)C3)cc(O)c2c1 | -0.529%
CCOC(=O)N1CC2(CCNCC2)c2cc(Cl)ccc21 | 21.1%
COc1ncc(C(F)(F)F)c(C(=O)O)c1Cl | 24.2%
Cc1cc(NC(=O)NC2CCCc3c2cnn3CCO)n(C)n1 (stereo not drawn) | -39.9%
CC(C)(C)OCCN1CCCC1c1nc(Cc2ccc(F)cc2)no1 (stereo not drawn) | 10.6%
O=C(C1CC1)N1CCC2(CC1)CNc1ccc(F)cc12 | 8.85%
Cc1nc(C)n(CC2CCCCN2CCOc2ccc(C#N)cc2)n1 (stereo not drawn) | 42%
CCn1c(CC2CCN(C(=O)C3COCCO3)CC2)nn(C)c1=O (stereo not drawn) | 9.56%
Cc1ccc(NC(=O)Nc2cnc(N3CCN(C)CC3)nc2)c(Cl)c1 | 57.6%
Cc1cc(NCC2CCS(=O)(=O)C2)n2nc(C)cc2n1 (stereo not drawn) | 47%
Cc1nc(-c2ccsc2)ccc1C(=O)NCCN1CCN(C)CC1 | 18.515%
CCn1cc(CN2CCCN(C(=O)CCSC)CC2)cn1 | 5.9%
O=C1N(Cc2ccc(F)c(F)c2)CCCC1(O)CNCc1ccccn1 (stereo not drawn) | 4.25%
Cc1cccnc1CN1CCCCC1c1ccn2ccnc2n1 (stereo not drawn) | 45.6%
COCCC(=O)N1CCC2(COCc3cnc(N(C)C)nc32)C1 (stereo not drawn) | 53.2%
Cc1cccc(CN2C[C@@H]3CC[C@H]2CN(Cc2[nH]cnc2C)C3)n1 | 58.5%
O[C@@H]1CC(CNCc2cccc(Cl)c2)(COc2cnccn2)C[C@@H]1O (stereo partly drawn) | -4.26%
CNC(=O)CN1CCCC12CCN(C(=O)c1ccc(F)cc1)CC2 | 42.4%
CCn1ncc(S(=O)(=O)N[C@@H]2CC[C@@H](n3ccnc3C)[C@@H]2O)c1C | 4.9%
OC(CN1CCOCC1)CN1CCc2c(ncn2C2CC2)C1 (stereo not drawn) | 13.5%

SMILES | INHIBITION
O=c1[nH]c2cc(S(=O)(=O)N3CCC(c4ccsc4)CC3)ccc2o1 | 16.9%
CC1CN(C(=O)NCc2cnn(-c3ccc(F)cc3F)c2)CCO1 (stereo not drawn) | -2.55%
O=C(c1ccc2c(c1)[nH]c(=O)n2C1CCCC1)N1CC(O)C1 | 44.3%
CCC(=O)N1CCCCC1c1nc(O)c2c(n1)CN(S(C)(=O)=O)CC2 (stereo not drawn) | 10.9%
CC(NC(=O)Nc1ccc(N2CCCC2)nc1)c1nncn1C (stereo not drawn) | 9.54%
O[C@@H]1CN(CC2CC2)CC[C@H]1N1CCN(c2ccccc2F)CC1 | 53.6%
Cc1nc(C)n(CC2CN(Cc3ccccc3OC(C)C)CCO2)n1 (stereo not drawn) | 26.5%
COC(=O)c1ncccc1N1CCCCC1 | 89.1%
COCC(c1cccc(C(F)(F)F)c1)N(C)C(=O)c1ccco1 (stereo not drawn) | 48.45%
Cc1nn(C)c(NC(=O)C2SCCc3ccccc32)c1C (stereo not drawn) | 74%
CC(C)CC(NC(=O)CSc1ccc(F)c(Cl)c1)C(=O)O (stereo not drawn) | 75.8%
Cc1cnn(C2CCCN(C(=O)CCc3nccs3)C2)c1 (stereo not drawn) | 63.9%
N#Cc1cccc(S(=O)(=O)Nc2c(F)cccc2N2CCCC2)c1 | 50.1%
Cc1cccc(CN2CCN3C(=O)NC[C@H]3C2)n1 | -27.5%
CCN1CCn2c(C)cnc2C12CCN(C(=O)NC)CC2 | 6.27%
c1cnc(N2C[C@H]3CCN(CC4CC4)C[C@H]3C2)cn1 | 58.4%
CCOc1ccccc1C(=O)N1CC(=O)N(C2CCC2)CC(O)C1 (stereo not drawn) | 16.9%
CN(C)C(=O)Cc1nc(CN2CCCC2Cn2cncn2)cs1 (stereo not drawn) | 60.8%
CCn1c(NCc2cccnc2)nc2c(C)nn(C)c2c1=O | -9.73%
CCc1noc(CS(=O)(=O)Cc2nc(Cc3ccccc3)no2)n1 | 25.5%
CN(C)c1cc(CNC(=O)Nc2nnc(C3CC3)s2)ccn1 | -27.8%
COc1ccccc1-c1c[nH]c(C2CCCN2)n1 (stereo not drawn) | -33.3%

SMILES | INHIBITION
OCCn1cc(CN2CCN(CCOCC(F)(F)F)CC2)cn1 | 54.9%
CCN1CCC(NC(=O)CN2CCCC2Cn2nc(C)nc2C)CC1 (stereo not drawn) | 31.2%
O=C(O)c1cc2c(nc1O)CC(c1cccc(Cl)c1)CC2=O (stereo not drawn) | -23.7%
Cc1nc(C)n(CC2CN(Cc3nc4ccccc4n3C)CCO2)n1 (stereo not drawn) | 22.3%
O=C(NCCc1ccccn1)Nc1cc(C(F)(F)F)c[nH]c1=O | 1.62%
COCc1nc(CNC2CCC3(CCNCC3)CC2)no1 | 12.1%
CC/C=C(\C)CN1CCC(CNC(=O)c2ccnc(N)c2)C1 (stereo not drawn) | -5.8%
CC(C)c1nsc(N2CCC(OCCN3CCOCC3)CC2)n1 | 54.6%
CC(=O)N1CCCn2nc(CNC(=O)N3CCCCC3)cc2C1 | 14.3%
Cc1cc(NC(=O)CN2CCCC2c2noc(C(C)C)n2)on1 (stereo not drawn) | -7.31%
O=C(c1cnc(C2CC2)s1)N1CCCC1Cn1cccn1 (stereo not drawn) | 8.64%
O=C(c1ccco1)N1C[C@@H]2[C@@H](C1)OCC(=O)N2Cc1cccnc1 | 35.8%
CN(Cc1ccc(C2CC(=O)Nc3cc4[nH]ncc4cc32)o1)S(C)(=O)=O (stereo not drawn) | 70.2%
O=C1CCc2cc(-c3csc(CCN4CCOC4=O)n3)ccc2N1 | -26.6%
NC(=O)COc1ccc(C2NC(=O)CN2Cc2ccc(Br)cc2)cc1 (stereo not drawn) | 15.9%
O=C(CCn1c(=O)oc2ccccc21)NCC(O)c1ccc(Cl)cc1 (stereo not drawn) | 18.2%
CN1CCN(Cc2cn3c(n2)CN(Cc2ccc(F)cc2)CC3)CC1 | -17.7%
CCOCCCNc1ncc(-c2cccc(F)c2)c(-c2nccn2C)n1 | 8.12%
CC(=O)N1CCc2c(nc(N(C)C)nc2NCCC2CCCCO2)C1 (stereo not drawn) | 45.1%
CC(C)c1nc(CN2CCOC(Cn3cncn3)C2)no1 (stereo not drawn) | -15.5%
